Sampled rows, rich in hits. Any-hit rate of the full collection: about 19%.
DT40 TDP1 CPT: qHTS for Inhibitors of human tyrosyl-DNA phosphodiesterase 1 (TDP1): qHTS in cells in presence of CPT; hit rate 12% among 420,000; Potency, µM (top dose mostly 46.2 µM), without a hit: at the top dose activity change, negative = growth inhibition, actives largely listed as inhibitors; AID 686979, 2013; chicken DT40 Tdp1-/-;hTDP1 cells + 20 nM CPT, ATP luminescence, 48 h; further: potency means the concentration at half of the fitted maximal effect; nearly all actives have a fitted effect of over 55% in size
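Chicken DT40 Tdp1-/- cells complemented with human TDP1, 400 cells/well, exposed to compounds plus 20 nM camptothecin for at least 48 h at 37 C; viability read as ATP content by CellTiter-Glo luminescence.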
HT1080 IDH1KD tx: qHTS for induction of synthetic lethality in tumor cells producing 2HG: qHTS for the HT-1080-IDH1KD cell line; Potency, µM (top dose mostly 46.1 µM), for the others: at the top dose activity, negative = toxicity, actives largely listed as cytotoxic; hit rate 2% among 360,000; HT-1080 IDH1 knockdown viability, ATP luminescence, 48 h; AID 686971, 2013;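 further: potency means the concentration at half of the fitted maximal effect; 0% = DMSO wells and -100% = cell-free medium wells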
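Assay cells: HT-1080 with IDH1 knockdown, 750 per well, RPMI/5% FBS. Exposure: 48 h at 37 °C following 2 h pre-incubation. Read: CellTiter-Glo luminescence; fitted concentration-response, curve class assigned.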
IL1B secr inh: qHTS for Inhibitors of Inflammasome Signaling: IL-1-beta AlphaLISA Primary Screen; AID 743279, 2014; hit rate 4.7% among 360,000; THP-1 LPS/ATP IL-1B secretion, AlphaLISA, 16 h; hits give low values; activity change, % at 57.5 µM; in the data active means activity change below about -50%; inconclusive means mostly about -30% to -49%
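THP-1 cells pretreated 1 hr with compounds (up to 57.5 uM final), then stimulated with LPS (250 ng/mL final) plus ATP (1.25 mM final); secreted IL-1B measured by AlphaLISA after 16 hr, decreased signal indicating inhibition.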
ELG1 DNA repair: qHTS screen for small molecules that inhibit ELG1-dependent DNA repair in human embryonic kidney (HEK293T) cells expressing luciferase-tagged ELG1. HEK293T ELG1-luciferase reporter, luminescence, 16 h; DNA damage induced by 5-fluorouridine. Potency, µM (highest dose often 46.1 µM), for the others: at the top dose activity change, negative = inhibition, hits mostly inhibitors. hit rate 2.3% among 330,000; further: potency means the concentration at half of the fitted maximal effect; nearly all actives have a fitted effect of over 55% in size
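HEK293T cells expressing luciferase-tagged ELG1 (2,000/well) received 5-Fluorouridine plus compound or DMSO for 16 hr at 37 °C. Luciferase was read by ONE-Glo luminescence after 30 min at room temperature.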
HT1080-NT tox: qHTS for induction of synthetic lethality in tumor cells producing 2HG: qHTS for the HT-1080-NT fibrosarcoma cell line. HT-1080-NT fibrosarcoma viability, CellTiter-Glo ATP luminescence, 48 h. Potency, µM (titrated, usually from 46.1 µM), without a hit: at the highest dose activity, negative = less viability, most hits filed as cytotoxic. hit rate 1.6% among 360,000. AID 686970, 2013;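 further: NT is the 2HG producing partner of a matched IDH1 knockdown line; potency means the concentration at half of the fitted maximal effect; 0% = DMSO-treated cells and -100% = media-only wells without cells; nearly all actives have a fitted effect of over 55% in size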
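Viability by CellTiter-Glo luminescence after 48 h compound exposure at 37C of HT-1080-NT cells (750/well, RPMI, 5% FBS). % activity scaled between DMSO wells and medium-only wells, then curve-fitted and categorized by curve class.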
DT40 TDP1 no CPT: qHTS for Inhibitors of human tyrosyl-DNA phosphodiesterase 1 (TDP1): qHTS in cells in absence of CPT | DT40 Tdp1-/- hTDP1 cells, no CPT, ATP luminescence, 48 h | Potency, µM (top dose mostly 46.2 µM), for inactives: at the highest dose activity change, negative = growth inhibition, actives largely listed as inhibitors | hit rate 15% among 420,000; further: potency means the concentration at half of the fitted maximal effect; nearly all actives have a fitted effect of over 55% in size
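Seeded 400 DT40-hTDP1 cells/well (vehicle DMSO, no 20 nM CPT); pinned compounds; ≥48 hr at 37 °C; CellTiter-Glo luminescence as viability measure.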
The depositor's hits bear a star; ? = inconclusive; . = not tested or not shown; [ ] = another dose, or the depositor's remark. Unless noted, the call rests on the fitted dose curve; in most records, active means well fitted curve in the direction sought with a large enough effect; inconclusive means small, poorly fitted or top-dose-only effect, or another doubt; inactive means no such curve, though single readings can be large; an effect the other way counts as inactive or inconclusive. Unless noted, on the % scale 0 is the no-effect control and ±100 the full control effect.

SMILES	DT40 TDP1 CPT	HT1080 IDH1KD tx	IL1B secr inh	ELG1 DNA repair	HT1080-NT tox	DT40 TDP1 no CPT
COc1ccc(CN(C)C(=O)c2cccc(NC(=O)CC3SC(N4CCCCC4)=NC3=O)c2)c(OC)c1 (stereo not drawn)	5.17µM*	-26.8%	-54.9*	.	?	5.17µM*
Cc1ccc2c(c1)C(c1ccc(F)cc1)N(C(=O)COc1ccc(Cl)cc1Cl)CC(=O)N2 (stereo not drawn)	20.6µM*	.	.	.	.	?
CCCCN1C(=N)N([C@@H](CCC)CN2CCC[C@H]2CN2C(N)=NC[C@H]2CC(C)C)C[C@H]1Cc1ccccc1	?	-4.1%	-28.3	-0.9%	1.5%	?
O=C1[C@H]2[C@@H](c3ccccc3)N[C@]3(CCCN(Cc4ccc(Br)cc4)C3=O)[C@H]2C(=O)N1Cc1ccccc1	?	-23.2%	-20.0	.	-25.7%	23.1µM*
CCc1nc2c(OCc3ccc(C(=O)N(C)C)cc3)cccn2c1N(C=O)Cc1ccccc1	?	0.0%	-21.3	.	6.0%	-16.5%
Cc1cccc2c1NC(=O)C2(c1ccc(O)cc1)c1ccc(O)cc1	-3.8%	0.0082µM*	?	1.9%	0.0082µM*	-5.8%
Cc1nc(-c2ccc3c(c2)OCCCO3)cs1	4.0%	21.8%	10.2	?	17.3%	-16.4%
O=C(Nc1cccc(C(=O)N2CCCC2)c1)c1ccccc1Cl	0.0%	-0.7%	21.4	9.6%	3.5%	2.4%
CC(C)C[C@@H]1CN=C(N)N1C[C@@H]1CCCN1C[C@@H](C(C)C)N1C[C@@H](Cc2ccccc2)N(CCCC2CCCC2)C1=N	?	0.0%	?	3.8%	5.8%	?
COc1ccc(CCNC(=O)c2ccc(F)c(S(=O)(=O)N3CCCCC3)c2)cc1	?	-20.6%	21.9	.	-14.8%	23.1µM*
COc1cccc(-n2c(=O)c3c(C)c(C)sc3n(CC(=O)Nc3ccccc3OC)c2=O)c1	-9.9%	.	.	.	.	4.6%
Cc1ccc(NC(=O)CSc2nnc3[nH]c(=O)cc(-c4ccccc4)n23)cc1Cl	-7.2%	.	.	.	.	3.6%
CCOc1cc(C(=O)Nc2ccccc2N2CCOCC2)ccc1OCC(=O)N1CCOCC1	?	10.2%	-6.6	-18.9%	1.6%	?
COc1ccc(CNc2ccnc(-c3ccccc3Cl)n2)c(OC)c1	?	.	.	.	.	23.1µM*
O=C(CCCCCNC(=S)Nc1ccccc1)C[N+](=O)[O-]	-1.7%	-4.6%	18.4	-10.9%	1.8%	-21.6%
CCN1C(=O)C(=O)N(CC(=O)NC(C)CCc2ccccc2)C1=O (stereo not drawn)	-0.9%	5.9%	-0.8	-1.8%	6.3%	4.4%
COc1ccc(C(CNC(=O)c2cccc(S(=O)(=O)NCc3ccccc3)c2)N2CCOCC2)cc1 (stereo not drawn)	?	-0.3%	-15.9	-0.4%	-0.3%	20.6µM*
CC1CCc2c(sc3nnn(CC(=O)Nc4cccc(C(F)(F)F)c4)c(=O)c23)C1 (stereo not drawn)	?	.	.	.	.	20.6µM*
O=C1C(=Cc2ccco2)CCCC1=Cc1ccco1	23.1µM*	5.1%	-25.3	.	1.0%	?
COc1ccc(CNC(=O)CSc2nnc3c(n2)[nH]c2ccc(OC)cc23)cc1	9.3%	-5.5%	78.3	-8.5%	3.8%	0.9%
COc1ccc(-c2n[nH]c(C)c2-c2ccc(Cl)cc2)c(O)c1OC	?	?	-14.1	11.6µM*	-24.6%	?
O=C(CSc1nnc2c(n1)[nH]c1ccccc12)Nc1cccc(S(=O)(=O)N2CCOCC2)c1	14.6µM*	-5.9%	0.0	-13.5%	-3.5%	?
CSCCC(C(=O)Nc1c(C)cccc1C)N1CCN(c2ccc(F)cc2)CC1 (stereo not drawn)	?	-4.6%	9.5	.	15.4%	20.6µM*
O=C(CN1CCCc2ccccc21)N/N=C/c1c(O)ccc2ccccc12	4.11µM*	?	50.1	19.9%	?	3.66µM*
COc1ccc(NS(=O)(=O)c2ccc3oc4ccccc4c3c2)cn1	23.1µM*	2.0%[9.24 µM]	24.0	?	?	?
SMILES	DT40 TDP1 CPT	HT1080 IDH1KD tx	IL1B secr inh	ELG1 DNA repair	HT1080-NT tox	DT40 TDP1 no CPT
COc1cc(CNCC2CCCO2)ccc1OCC(N)=O (stereo not drawn)	-1.9%	1.1%	2.4	-0.2%	11.8%	20.7%
Cc1ccc2c(c1)N=C(c1ccc(Cl)cc1)CO2	?	-14.7%	10.7	?	-9.7%	23.1µM*
Cc1coc2cc3oc(=O)c(CCC(=O)NCc4ccc(Cl)cc4)c(C)c3cc12	10.3µM*	.	.	.	.	25.9µM*
CCOC(=O)N(C)c1c(CC)nc2c(OCc3ccccc3)cccn12	20.6µM*	6.4%	14.8	.	10.1%	23.1µM*
CCCNC(=O)CSc1nc2ccccc2nc1Cc1ccc(Cl)cc1	1.0%	.	.	.	.	?
N#Cc1ccc(/C=C/C(=O)c2ccco2)cc1	9.2µM*	-5.5%	-29.4	?	-2.6%	10.3µM*
COc1cc2oc(=O)cc(CN3CCCCC3)c2cc1Cl	-0.1%	21.6%	8.1	.	27.2%	-20.7%
CCOC(=O)C1CCN(C(=O)c2ccc(Cl)c(S(=O)(=O)N3CCCC3)c2)CC1	-26.9%	9.2%	11.2	?	3.3%	-30.0%
Cc1ccccc1S(=O)(=O)Nc1ncc(C(F)(F)F)cc1Cl	-5.8%	0.1%	14.3	?	-1.6%	-24.4%
O=C(COc1ccccc1F)OCc1cc(=O)n2nc(-c3cccs3)sc2n1	-11.7%	.	.	.	.	-2.1%
CC(C)CN(C(=O)CSc1nnc2ccccn12)C1CCS(=O)(=O)C1 (stereo not drawn)	-8.5%	9.5%	0.8	17.2%	-1.8%	3.8%

Compound activity from PubChem BioAssay.
